Values joined by “and” are separate entries in the source; they are usually repeats but may differ in a detail not shown here. Equal entries are not always repeated. Structures can show the parent of a compound that is named as a salt. ± gives the uncertainty stated by the source.
Test system: U87
Test: cell viability relative to vehicle control; higher = less growth inhibition (less active)
Details: 10 µM; 72 h
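Further: viable cell number estimated from Alamar Blue fluorescence read at 560/90, part of a single-dose primary screen of an FDA-approved drug library.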

Compound	cell viability
Cc1cccc(C)c1NC(=O)C(C)N (stereo not given)	104 ± 2.3%
COc1nc(C)nc(Cl)c1NC1=NCCN1	102 ± 1.7%
Oc1ccc(C2CNCCc3c2cc(O)c(O)c3Cl)cc1 (stereo not given)	103 ± 2.8%
C[C@@H]1C[C@H]2[C@@H]3C[C@H](F)C4=CC(=O)C(Cl)=C[C@]4(C)[C@@]3(F)[C@@H](O)C[C@]2(C)[C@@]1(O)C(=O)CO	102.1 ± 0.4%
CCOC(=O)[C@H](CCc1ccccc1)N[C@H]1CCc2ccccc2N(CC(=O)O)C1=O	107 ± 1.2%
CN1C(C(=O)Nc2ccccn2)=C(O)c2ccccc2S1(=O)=O [Piroxicam]	103 ± 3.7%
CNCC[C@H](Oc1cccc2ccccc12)c1cccs1 [Duloxetine]	104 ± 1.9%
CCC(C)n1ncn(-c2ccc(N3CCN(c4ccc(OCC5COC(Cn6cncn6)(c6ccc(Cl)cc6Cl)O5)cc4)CC3)cc2)c1=O (stereo not given)	21.4 ± 2.1%
CCN(CC)CC(=O)Nc1c(C)cccc1C	94.8 ± 2.8%
CN(C)CC[C@@H](c1ccc(Cl)cc1)c1ccccn1	104 ± 1.6%
O=c1c(O[C@@H]2O[C@H](CO)[C@@H](O)[C@H](O)[C@H]2O)c(-c2ccc(O)c(O)c2)oc2cc(O)cc(O)c12 [Isoquercitrin]	104 ± 1.7%
CN1[C@@H]2CC[C@H]1C[C@@H](OC(=O)c1c[nH]c3ccccc13)C2	105.3 ± 0.81%
CN(C)CCOC(c1ccccc1)c1ccccc1 [Diphenhydramine]	103 ± 1.1%
Fc1ccc([C@@H]2CCNC[C@H]2COc2ccc3c(c2)OCO3)cc1	104.5 ± 1%
CCCN[C@H]1CCc2nc(N)sc2C1 [Pramipexole]	92.5 ± 8.8%
CN(C)[C@@H]1C(O)=C(C(=O)NCN2CCCC2)C(=O)[C@@]2(O)C(O)=C3C(=O)c4c(O)cccc4[C@@](C)(O)[C@H]3C[C@@H]12	107 ± 2.1%
Nc1ncnc2c1ncn2[C@@H]1O[C@H](CO)C[C@@H]1O [3'-deoxydenosine]	100.2 ± 0.64%
Nc1nc2ccc(Cl)cc2c2nc(-c3ccco3)nn12	93.4 ± 5.3%
CC(Cc1ccccc1)(NC(=O)CN)c1ccccc1 (racemic)	93.1 ± 3.1%
COc1cc(C[C@@H](CO)[C@H](CO)Cc2ccc(O)c(OC)c2)ccc1O	96.4 ± 14%

Compound	cell viability
NC1CCN(c2nc3c(cc2F)c(=O)c(C(=O)O)cn3-c2ccc(F)cc2F)C1 (stereo not given)	98.01 ± 0.56%
COC(=O)C1=C(C)NC(C)=C(C(=O)OC2CCCN(Cc3ccccc3)C2)C1c1cccc([N+](=O)[O-])c1 (stereo not given)	104 ± 1.2%
CC(C)(C#N)c1cc(Cn2cncn2)cc(C(C)(C)C#N)c1	109 ± 1.3%
CN(C)CC[C@@H](c1ccc(Br)cc1)c1ccccn1	104.1 ± 0.82%
COc1cccc2c1C(=O)c1c(O)c3c(c(O)c1C2=O)C[C@@](O)(C(=O)CO)C[C@@H]3O[C@H]1C[C@H](N)[C@@H](O)[C@H](C)O1	23.3 ± 0.39%
COc1ccc(C2CNC(=O)C2)cc1OC1CCCC1 (stereo not given)	99.3 ± 1.2%
C[C@]12C[C@H](O)[C@H]3[C@@H](CCC4=CC(=O)CC[C@@]43C)[C@@H]1CC[C@@H]2C(=O)CO	105 ± 1.5%
Cc1ccc(O)c([C@H](CCN(C(C)C)C(C)C)c2ccccc2)c1	103.8 ± 0.47%
O=C1c2cccc3c2[C@H](CCC3)CN1[C@@H]1CN2CCC1CC2	84.3 ± 1.7%
CC[C@@H]1C(=O)OC[C@@H]1Cc1cncn1C	101 ± 0.86%
CNCCCC12CCC(c3ccccc31)c1ccccc12 [Maprotilline HCl]	102 ± 1.5%
NC(=O)N1c2ccccc2CC(=O)c2ccccc21 [Trileptal]	102 ± 2.4%
COc1ccccc1OCC(O)CN1CCN(CC(=O)Nc2c(C)cccc2C)CC1 (stereo not given) [Ranolazine dihydrochloride]	102.8 ± 0.94%
CCOc1cc(CC(=O)N[C@@H](CC(C)C)c2ccccc2N2CCCCC2)ccc1C(=O)O	105 ± 1.5%
NC[C@H]1CC[C@H](C(=O)Oc2ccc(CCC(=O)O)cc2)CC1	104.6 ± 0.48%
CN1CCN2c3ncccc3Cc3ccccc3C2C1 (stereo not given)	108 ± 2.1%
CCOc1cc(N)c(Cl)cc1C(=O)NCC1CN(Cc2ccc(F)cc2)CCO1 (stereo not given)	108 ± 1.4%
COc1ccc2[nH]c([S+]([O-])Cc3ncc(C)c(OC)c3C)nc2c1 (stereo not given)	105% and 106%
C/C=C1\[C@H]2C=C(C)C[C@]1(N)c1ccc(=O)[nH]c1C2	106.5 ± 0.73%
C#C[C@]1(O)CC[C@H]2[C@@H]3CCc4cc(OC)ccc4[C@H]3CC[C@@]21C	102.9 ± 0.33%

— the supplement of paper PMC3898565
